From PubChem BioAssay
BaF3 tox: parental Ba/F3 viability inhibition as JAK2V617F counter-screen; CellTiter-Glo ATP luminescence; inhibition, % at 5.6 µM; 220,000 compounds, 1.1% hits; AID 1486;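 active = inhibition above a per-campaign cutoff, the mean inhibition of all tested compounds plus 3 SD, cut at about 27% in these data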;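 note: 0% = DMSO wells and 100% = JAK Inhibitor I control wells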
IEC-6 tox-1: kills IEC-6 intestinal cells in KLF5 counter-screen. inhibition, % at 5 µM. IEC-6 cytotoxicity, luminescence viability. 290,000 compounds, 0.78% hits; in the data active = inhibition above about 22%;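 note: 0% = plate median of test compound wells and 100% = cytotoxic reference compound wells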
KLF5 inhibitor: inhibitors of KLF5 expression. DLD-1 KLF5 promoter-luciferase reporter, luminescence. inhibition, % at 5 µM. 290,000 compounds, 0.23% hits;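 active = inhibition above a per-plate limit of that plate's mean compound inhibition plus 3 SD, cut at about 60% in these data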;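 note: 0% = DMSO wells and 100% = LY294002 at 200 µM; higher means less KLF5 promoter-driven luciferase light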
Ba/F3 V617F tox: reduce viability of Ba/F3 cells dependent on JAK2V617F; 220,000 compounds, 1.1% hits; inhibition, % at 5.6 µM; Ba/F3 EpoR-JAK2V617F viability, ATP luminescence;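 active = inhibition above the campaign mean plus 3 SD over all tested compounds, cut at about 24% in these data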;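 note: cytokine-independent growth of Ba/F3 cells driven by EpoR plus mutant JAK2; 0% = DMSO-treated cells and 100% = JAK inhibitor I control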
APP 5UTR inh: APP translation inhibition. SH-SY5Y APP 5'UTR-luciferase reporter, luminescence. inhibition, % at 2 µM. 190,000 compounds, 0.82% hits;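 active = inhibition above a set limit, derived from the sample mean plus 3 SD, cut at about 45% in these data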
aSyn UTR inh: MLPCN primary screen, SNCA 5' untranslated region; inhibition, % (tested at 7.5 µM); alpha-synuclein 5'UTR reporter, inhibitor activity; 300,000 compounds, 0.82% hits; in the data active = inhibition above about 60%;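 note: H4 neuroglioblastoma cells stably carrying SNCA 5'UTR luciferase fusion; 0% = DMSO wells and 100% = positive control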
KLF5 confirm: KLF5 inhibition, confirmation assay | shares compounds with KLF5 inhibitor | DLD-1 KLF5 promoter firefly luciferase reporter, luminescence | inhibition, % at 4 µM | 610 compounds, 79% hits | AID 1834;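 active = inhibition above a set limit taken from the earlier primary screen, cut at about 63% in these data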;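 note: 0% = DMSO wells and 100% = LY294002 at 200 µM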
IEC-6 tox-2: rat IEC-6 cytotoxicity, KLF5 inhibitor counter-screen; shares compounds with KLF5 inhibitor; IEC-6 rat intestinal cells, viability luminescence; inhibition, % at 4 µM; 610 compounds, 56% hits; AID 1905; in the data active = inhibition above about 23%;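 note: cells exposed to compounds for 48 hours before viability read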
The depositor's hits bear a star; x = no result shown. Hits are enriched below; roughly 2.2% of the tested compounds scored in any of these assays.

SMILES | BaF3 tox | IEC-6 tox-1 | KLF5 inhibitor | Ba/F3 V617F tox | APP 5UTR inh | aSyn UTR inh | KLF5 confirm | IEC-6 tox-2
Cc1ccc(-c2nc3ccc(Cl)cc3n2OC(C)C(=O)O)cc1 (stereo not given) | 13.0 | 3.5 | 66.3* | 9.4 | -116.5 | -126.7 | -16.7 | 9.3
Cc1ccc2nc(NC(=O)c3ccc(-c4nc5ccccc5s4)s3)sc2c1 | 4.3 | -8.0 | 13.7 | 0.1 | 1.0 | x | x | x
COc1cccc(/C=N/NC(N)=S)c1OCc1ccccc1Cl | 0.2 | 1.4 | -22.8 | 3.3 | 20.4 | 22.7 | x | x
Cc1nn(CC(=O)Nc2ccc3c(c2)nc2n3CCN(C3CCCCC3)C2)c(=O)c2ccccc12 | 4.7 | -4.2 | 8.2 | -0.1 | -6.2 | -0.5 | x | x
Cc1cc(-c2ccccc2)n(-c2cc(N/N=C/c3ccccc3O)ncn2)n1 | 76.3* | 2.6 | 70.0* | 68.8* | 96.0* | x | 88.0* | -5.9
COc1cc(/C=N/Nc2nc(N3CCCC3)nc(N3CCCC3)n2)ccc1O | 2.5 | 2.9 | -8.2 | -0.2 | 0.5 | 0.1 | x | x
O=C(CN1C(=O)c2ccccc2S1(=O)=O)c1ccc(Cl)cc1Cl | x | 3.4 | 83.7* | x | x | 77.7* | 83.3* | -4.3
O=C(CSc1nnc(-c2ccc(Br)cc2)o1)Nc1cccc2ccccc12 | 3.0 | -2.4 | -0.8 | -1.2 | -2.8 | x | x | x
COc1cc2c(cc1OC)C(c1cccs1)N(C(=O)C(C)C)CC2 (stereo not given) | 6.4 | -1.4 | -1.4 | -2.2 | -15.3 | -15.3 | x | x
Cc1ccc(S(=O)(=O)N(C)C)cc1NC(=O)COC(=O)COc1ccc2c(c1)CCC2 | x | x | x | x | x | 1.4 | x | x
Nc1nonc1-n1nnc(C(=O)N/N=C/c2ccccc2Cl)c1CN1CCOCC1 | x | -1.3 | -4.6 | x | x | 7.0 | x | x
CC(=O)Nc1nc(NCc2ccccc2Cl)n(-c2ccccc2)n1 | x | -6.3 | -15.9 | x | x | 15.4 | x | x
Oc1cccc2ccc(Nc3ccccn3)nc12 | 75.6* | -3.4 | 104.8* | 97.5* | 79.7* | 98.4* | 102.5* | 13.6
Nc1nc2ncc(CNc3ccc(C(=O)N[C@@H](CCC(=O)O)C(=O)O)cc3)nc2c(=O)[nH]1 | x | -1.2 | -22.4 | x | x | 8.6 | x | x
O=C1CC2(CCCCC2)Oc2ccc(Cl)cc21 | x | x | x | x | x | 5.7 | x | x
Cc1ccc(-c2noc(CNC(=O)c3ccc4c(c3)OCO4)n2)cc1 | x | -4.3 | 12.9 | x | x | -1.8 | x | x
O=C(Nc1cccc(-c2cn3cccnc3n2)c1)c1ccco1 | 1.4 | -1.0 | -14.1 | -3.0 | 13.7 | -31.0 | x | x
Cc1ccccc1OCC(=O)Nc1cccc(C(=O)O)c1 | 3.3 | -2.2 | 95.2* | -1.5 | 68.3* | 105.3* | 96.0* | 4.0
C/C(=N\Nc1ccc2nncn2n1)c1ccccn1 | 68.6* | 1.7 | 67.8* | 75.9* | x | 93.9* | 76.2* | 82.9*
O=C(NCCN1CCOCC1)c1ccncc1 | 1.5 | -7.6 | 3.4 | -1.1 | -14.1 | 10.8 | x | x
Cc1ccc(C(=O)O/N=C(\N)c2ccccn2)c(C)c1 | x | 6.9 | 108.0* | x | x | 105.9* | 104.5* | -3.9
O=C(c1ccc(F)cc1)C1CCN(C(=O)NC2CCCCC2)CC1 | 4.8 | 2.3 | -8.9 | 6.7 | 9.1 | 5.3 | x | x
CCc1ccc2c(c1)Sc1ccccc1CC2N1CCN(C)CC1 (stereo not given) | x | x | x | x | x | -16.4 | x | x
CC(C)(C)NC(=O)CN(C(=O)CNC(=O)c1cccs1)c1ccc2c(c1)OCCO2 | 7.2 | -7.3 | -20.2 | -2.2 | -13.4 | 1.1 | x | x
CCc1c(C)c2ccc(OCC(=O)NCC3CCC(C(=O)O)CC3)cc2oc1=O (stereo not given) | x | 0.6 | -33.0 | x | x | 15.4 | x | x
SMILES | BaF3 tox | IEC-6 tox-1 | KLF5 inhibitor | Ba/F3 V617F tox | APP 5UTR inh | aSyn UTR inh | KLF5 confirm | IEC-6 tox-2
Oc1ccc(/C=C/c2ccc3ccccc3n2)cc1 | 38.9* | 25.7* | 78.3* | 67.8* | -55.1 | 89.7* | 50.6 | 15.4
Nc1ccc(-c2nc3ccc(C(=O)O)cc3s2)cc1 | 0.3 | -2.6 | 108.7* | -1.1 | 67.3* | 95.4* | 105.1* | -6.8
O=C(N/N=C/c1c(O)ccc2ccccc12)c1ccc(Br)o1 | x | 12.1 | 67.6* | x | x | 106.3* | 86.4* | 7.9
CC1CCN(c2ccc(-c3cccc(NC(=O)C(F)(F)F)c3)nn2)CC1 | x | 14.0 | 83.7* | x | x | 102.8* | 88.1* | 22.8*
COc1ccc(OC)c(Nc2cc(C)nc3nc(C)nn23)c1 | 6.8 | 4.1 | 91.7* | -2.1 | -1.2 | -10.1 | 81.2* | -0.2
CCN(CC)CCn1nc2c3c(cccc3c1=O)-c1ccccc1-2 | 100.3* | 86.7* | 72.3* | 102.0* | 67.7* | 26.3 | 9.3 | 75.3*
COc1ccc(C(=O)NNC(=O)Cc2nc3nc(C)cc(C)n3n2)cc1 | x | 5.9 | -37.0 | x | x | 4.9 | x | x
Fc1ccc(-c2nnc(NC3=NCCCCC3)o2)cc1 | 11.3 | 11.8 | 72.5* | 10.5 | -44.9 | 98.3* | 40.8 | 1.1
O=C(NCCc1ccccc1)c1ccc2c(c1)OCO2 | x | 1.7 | 62.7* | x | x | 90.9* | 39.1 | 6.0
COc1ccccc1-c1noc(-c2ccccc2C(=O)NCC2CCCO2)n1 (stereo not given) | x | 2.8 | -15.4 | x | x | -0.3 | x | x
O=C(CN1C(=O)c2ccccc2S1(=O)=O)c1ccc2c(c1)OCCO2 | 0.2 | 2.4 | 90.8* | 3.6 | x | 111.2* | 96.9* | -0.9
CC1Cc2cccc3c(O)c(C(=O)c4nn[nH]n4)c(=O)n1c23 (stereo not given) | 7.3 | 8.1 | -15.9 | 2.0 | 8.8 | 24.0 | x | x
CCOc1ccc(NC(=O)Nc2cccc(C(=O)O)c2)cc1 | 8.6 | -0.8 | 94.3* | 6.0 | 70.4* | 107.7* | 101.2* | 15.8
O=C(CSCC(=O)Nc1ccccc1)N/N=C/c1c(O)ccc2ccccc12 | 2.6 | -1.6 | 67.5* | 1.8 | 65.9* | 76.3* | 78.7* | -0.4
COC(=O)Nc1cc(C(=O)c2ccc(Cl)cc2Cl)c[nH]1 | x | 5.1 | -12.6 | x | x | -7.4 | x | x
O=C(Nc1ccc(Cl)cc1)Nc1cccc(C(=O)O)c1 | 11.8 | -7.1 | 65.6* | -0.6 | -1.0 | 42.4 | 72.4* | 2.6
CN(c1ccccc1C(=O)O)S(C)(=O)=O | 5.7 | 2.1 | 7.2 | 1.7 | -9.4 | -18.4 | x | x
O=C(O)CC(CC(=O)Nc1ccc(-n2ccc(C(F)(F)F)n2)cc1)c1ccccc1 (stereo not given) | -0.1 | 9.3 | -13.7 | 1.9 | x | 0.6 | x | x
Cc1ccc(OCC(=O)Nc2sc3c(c2C#N)CC(C)(C)NC3(C)C)cc1 | 7.2 | -4.4 | -55.2 | -0.7 | 26.4 | -7.0 | x | x
O=C(CN1C(=O)c2ccccc2S1(=O)=O)c1ccc2c(c1)OCCCO2 | -4.5 | -5.0 | 101.1* | -3.9 | x | 114.4* | 108.5* | 2.4
COc1ccc(S(=O)(=O)N2CCOCC2)cc1NC(=O)c1cccc2c(=O)c(C)c(-c3ccccc3)oc12 | 6.1 | -10.1 | -43.9 | -1.0 | -2.9 | 11.2 | x | x
CC(=O)CSc1ccc(-c2nc3cc(C)c(C)cc3[nH]2)cn1 | 0.3 | 1.9 | 64.1* | -0.9 | -30.8 | 120.6* | 72.7* | 14.1
Cn1nc(-c2ccccc2)c(CN2CCN(c3ncccn3)CC2)c1Cl | 1.0 | 6.8 | 3.2 | 2.0 | 5.9 | 17.7 | x | x
O=C(Nc1cccc(-c2ccc(N3CCCCC3)nn2)c1)C(F)(F)F | x | 10.7 | 75.6* | x | x | 96.2* | 50.9 | 13.7
Cc1ccc(C)c(CSc2nc3[nH]ncc3c(=O)[nH]2)c1 | 76.2* | 63.2* | 65.4* | 83.3* | 84.8* | 23.7 | 67.9* | 53.2*
O=C(Nc1cccc(O)c1)c1cc(-c2ccc3c(c2)OCO3)on1 | x | 0.4 | 83.4* | x | x | 69.3* | 71.8* | -7.3
